# Test results published in the supplement of paper PMC6555819.
# Test system: RARg:RXRa (NR concentration 270 nM, RXRa partner concentration 90 nM)
# Test: PBM binding z-score (relative to random genomic background probes); higher = stronger binding; sequences stand for … in GC…GCGATTGACAGCGTAGAATGAAGG
# Summary of the method: (§1)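 On custom Agilent 4×180K arrays, double-stranded probes with 34-nt variable regions carried direct-repeat seeds, single-nucleotide variants, half-site ablations or random human genomic background. Ligand-free nuclear receptor dimers were applied for 1 h, and binding was read with antibodies against each partner (one per run). Binding z-scores come from regression-normalized fluorescence, with the random background probes as reference.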
row,Sequence,PBM binding z-score
1,CCTCGGAGGACAGAAGGTCAGAACTGTCCGCTTT,2.9
2,CCTTACGGGTCAAGGTTATAGCGCGGGTGGTACG,4.83
3,CCGACTGGGGCAGAAAGGTTTCCATACCATCCGG,-0.218
4,TTACCAAGGTGAAAGGTTGTTGATGCACGCCTTG,1.65
5,GCAGACAGGTAAAACGCAGGTAACTCAGGGTGGC,-0.164
6,AGTCAAAGTTCATGACGAGGTAACGTAAAGCACG,6.13
7,ATATGTAGGTTAATGGTCATTCAGGTTGGTTCGC,1.02
8,ACTATTAGTTGAGACAAGGGCAACCGATAGGTTG,0.568
9,CCGACTGGGGCATAAAGTTACCATAAGCCAGCCC,-0.0793
10,CGTCCACGGTCATAGGAGGTCAGTGAAGACAGAT,3.21
11,TAGCCTTGGTCATGGGCCAGTATACCACGCGAAC,0.368
12,TCTGCTAGGTCAACGATGATCAGCTAATCTGCTA,3.81
13,CCAGACAGGTGAAAGGTACCTCAGTCTGGTACGC,0.666
14,ATATGTAGGTTATCGGGTTATTCAGTTTGCGCAT,1.3
15,TCTTGTAGATCAAAGGATAAGAAAGCCGAAGCCT,-0.0685
16,TCTTGTAGATCAGCAGGTTAAGGAAGCTGGCCAA,0.132
17,GTGACTGGGGCAAAGCAGGTTACCATAAGGTTGG,1.43
18,ACAGACAGGTCAGTGAAGGTAACTCAGCTGGACG,3.33
19,ACTATTAGTTGACTTAGGGAAACCGATACGACGC,0.158
20,CCGTACGGGTCACGAGGTTATAGCACGACGAGCG,6.39

row,Sequence,PBM binding z-score
1,TCAAGTTGGTCACGGAGGTCACACACGACGGGTA,4.9
2,CCAGACGGGTGAAAGGTAACTCAGTCTGGTACGC,0.694
3,CGTCCAAGGTCATAGAAGGTCAGTGAAGACAGAT,6.7
4,CCTACTGGGCCATTCAGAGGTCATTGACCATATG,4.57
5,ACTGACAGGTGAGTGAAGGTAACTCAGCTGGACG,0.285
6,ATACCAAGGTGGTCGTGAGGTCGTTGATACTAAC,1.25
7,AGTACGAGGGCACGCTGAGTTGATAGCAGAGTAG,2.07
8,TCGAGTAGGTTACCACTGGGGCATTCAGCTTTCT,0.939
9,AGTACAGGGTCACTAGGCCAGAGTAGGTACGAAT,5.25
10,CCTCGGAGGACAGTAGGTCAGAGCTGTCCGCTTT,2.09
11,AATACAGGGTCACTAGGCCGGAGTAGGTACGAAT,5.13
12,TCTGCTAGGTCAGCTGGTCAGCTAACGAGCTGCC,3.42
13,GCTAGCAGGCCATCTGGGTCACTCAATGACGGGC,1.2
14,TGAATGAGGTTAAAAATCAGGGAACGTGGCGTCG,1.38
15,GTACTAAGGTGAATAGGTCGTTGATGAGTAGGCG,3.3
16,TCATATAGGTAATAGAGGTGAAAGTCGGCATCTA,1.08
17,TCTAGTAGATCAATAGAGGTTAAGAAAGTGCGCT,0.728
18,CCTACTGGGCCAAAGGTCATTCATTCCAATGCTC,5.99
19,AGTCAAAGTTCACTAAGTAACGTAAGATTCAGCT,4.63
20,ACTAGCAGACCAAGGGTCACTCAAGATTAGTCCG,3.6

# Test system: RARg homodimer (NR concentration 270 nM)
# Test: as above
# Summary of the method: as §1
row,Sequence,PBM binding z-score
1,CCTCGGAGGACAGAAGGTCAGAACTGTCCGCTTT,2.58
2,CCTTACGGGTCAAGGTTATAGCGCGGGTGGTACG,4.46
3,CCGACTGGGGCAGAAAGGTTTCCATACCATCCGG,0.0471
4,TTACCAAGGTGAAAGGTTGTTGATGCACGCCTTG,0.911
5,GCAGACAGGTAAAACGCAGGTAACTCAGGGTGGC,-0.43
6,AGTCAAAGTTCATGACGAGGTAACGTAAAGCACG,5.76
7,ATATGTAGGTTAATGGTCATTCAGGTTGGTTCGC,1.11
8,ACTATTAGTTGAGACAAGGGCAACCGATAGGTTG,0.799
9,CCGACTGGGGCATAAAGTTACCATAAGCCAGCCC,0.0317
10,CGTCCACGGTCATAGGAGGTCAGTGAAGACAGAT,3.97
11,TAGCCTTGGTCATGGGCCAGTATACCACGCGAAC,0.681
12,TCTGCTAGGTCAACGATGATCAGCTAATCTGCTA,4.38
13,CCAGACAGGTGAAAGGTACCTCAGTCTGGTACGC,0.394
14,ATATGTAGGTTATCGGGTTATTCAGTTTGCGCAT,1.01
15,TCTTGTAGATCAAAGGATAAGAAAGCCGAAGCCT,-0.196
16,TCTTGTAGATCAGCAGGTTAAGGAAGCTGGCCAA,-0.17
17,GTGACTGGGGCAAAGCAGGTTACCATAAGGTTGG,1.19
18,ACAGACAGGTCAGTGAAGGTAACTCAGCTGGACG,4.21
19,ACTATTAGTTGACTTAGGGAAACCGATACGACGC,0.385
20,CCGTACGGGTCACGAGGTTATAGCACGACGAGCG,5.81

row,Sequence,PBM binding z-score
1,TCAAGTTGGTCACGGAGGTCACACACGACGGGTA,4.56
2,CCAGACGGGTGAAAGGTAACTCAGTCTGGTACGC,0.136
3,CGTCCAAGGTCATAGAAGGTCAGTGAAGACAGAT,7.06
4,CCTACTGGGCCATTCAGAGGTCATTGACCATATG,3.23
5,ACTGACAGGTGAGTGAAGGTAACTCAGCTGGACG,0.606
6,ATACCAAGGTGGTCGTGAGGTCGTTGATACTAAC,0.566
7,AGTACGAGGGCACGCTGAGTTGATAGCAGAGTAG,2.38
8,TCGAGTAGGTTACCACTGGGGCATTCAGCTTTCT,0.436
9,AGTACAGGGTCACTAGGCCAGAGTAGGTACGAAT,5.26
10,CCTCGGAGGACAGTAGGTCAGAGCTGTCCGCTTT,2.06
11,AATACAGGGTCACTAGGCCGGAGTAGGTACGAAT,4.62
12,TCTGCTAGGTCAGCTGGTCAGCTAACGAGCTGCC,4.27
13,GCTAGCAGGCCATCTGGGTCACTCAATGACGGGC,1.84
14,TGAATGAGGTTAAAAATCAGGGAACGTGGCGTCG,0.835
15,GTACTAAGGTGAATAGGTCGTTGATGAGTAGGCG,1.84
16,TCATATAGGTAATAGAGGTGAAAGTCGGCATCTA,0.999
17,TCTAGTAGATCAATAGAGGTTAAGAAAGTGCGCT,0.2
18,CCTACTGGGCCAAAGGTCATTCATTCCAATGCTC,4.7
19,AGTCAAAGTTCACTAAGTAACGTAAGATTCAGCT,5.16
20,ACTAGCAGACCAAGGGTCACTCAAGATTAGTCCG,3.3
